# Results from the supplement of paper PMC6555819.
# Key:
# Test in all cases: PBM binding z-score (relative to random genomic background probes); higher = stronger binding; sequences stand for … in GC…GCGATTGACAGCGTAGAATGAAGG
# [1] = system: FXR:RXRa (NR concentration 270 nM, RXRa partner concentration 90 nM)
# How it was run: (§1)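 Binding z-scores take random background probes as their reference. They come from custom Agilent 4×180K protein-binding microarrays incubated 1 h with ligand-free nuclear receptor dimers, with antibodies against each partner (one per run) detecting binding. Scanned fluorescence was regression-normalized.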
# [2] = system: LXRa:RXRa (NR concentration 270 nM, RXRa partner concentration 90 nM)
# How it was run: as §1
# [3] = system: LXRa homodimer (NR concentration 270 nM)
# How it was run: as §1
# [4] = system: LXRb:RXRa (NR concentration 270 nM, RXRa partner concentration 90 nM)
# How it was run: as §1
# [5] = system: LXRb homodimer (NR concentration 270 nM)
# How it was run: as §1
# [6] = system: PPARa:RXRa (NR concentration 270 nM, RXRa partner concentration 90 nM)
# How it was run: as §1
# [7] = system: PPARg:RXRa (NR concentration 180 nM, RXRa partner concentration 90 nM)
# How it was run: as §1
# [8] = system: PPARg:RXRa 270nM:90nM, anti-RXR (NR concentration 270 nM, RXRa partner concentration 90 nM)
# How it was run: as §1
# [9] = system: PPARg:RXRa 30nM:10nM, anti-RXR (NR concentration 30 nM, RXRa partner concentration 10 nM)
# How it was run: as §1
# [10] = system: PPARg:RXRa 90nM:30nM, anti-RXR (NR concentration 90 nM, RXRa partner concentration 30 nM)
# How it was run: as §1
# [11] = system: PPARg:RXRa DBDmut IVT, anti-RXR (DBD mutation: RXRa K156A/R161A, NR concentration 270 nM, RXRa partner concentration 90 nM)
# How it was run: as §1
# [12] = system: PPARg:RXRa IVT, anti-PPARg (NR concentration 270 nM, RXRa partner concentration 90 nM)
# How it was run: as §1
# [13] = system: PPARg DBDmut:RXRa IVT, anti-PPARg (DBD mutation: PPARg1 K132A/R137A, NR concentration 270 nM, RXRa partner concentration 90 nM)
# How it was run: as §1
# [14] = system: PPARg DBDmut IVT, anti-PPARg (DBD mutation: PPARg1 K132A/R137A, NR concentration 270 nM)
# How it was run: as §1
# [15] = system: PPARg homodimer (NR concentration 180 nM)
# How it was run: as §1
# [16] = system: PXR:RXRa (NR concentration 270 nM, RXRa partner concentration 90 nM)
# How it was run: as §1
# [17] = system: PXR homodimer (NR concentration 270 nM)
# How it was run: as §1
# [18] = system: RARa:RXR (NR concentration 270 nM, RXRa partner concentration 90 nM)
# How it was run: as §1
# [19] = system: RARa homodimer (NR concentration 270 nM)
# How it was run: as §1
# [20] = system: RARb:RXRa (NR concentration 270 nM, RXRa partner concentration 90 nM)
# How it was run: as §1
Sequence,PBM binding z-score [1],PBM binding z-score [2],PBM binding z-score [3],PBM binding z-score [4],PBM binding z-score [5],PBM binding z-score [6],PBM binding z-score [7],PBM binding z-score [8],PBM binding z-score [9],PBM binding z-score [10],PBM binding z-score [11],PBM binding z-score [12],PBM binding z-score [13],PBM binding z-score [14],PBM binding z-score [15],PBM binding z-score [16],PBM binding z-score [17],PBM binding z-score [18],PBM binding z-score [19],PBM binding z-score [20]
CAAACTAGGTTAAGAGGTCAAAGTCCGCTTCCCG,5.61,5.82,6.25,4.8,1.58,5.87,7.84,7.23,5.52,7.19,7.16,7.32,2.96,2.44,4.58,5.64,2.31,6.47,2.19,4.23
CTACCAAGGCGAACAAGGTCGTTGATTACTATTC,0.285,0.164,0.0479,0.521,-0.798,0.658,0.0767,0.292,-0.118,-0.247,0.161,-0.119,-0.0454,0.0113,0.33,1.25,0.453,1.16,0.111,0.395
CCTACTGGGCCTAGGTCATTGATCAGTCAAAGCA,0.983,1.42,0.403,1.31,-0.469,1.77,0.62,1.47,-0.181,1.03,-0.391,1.13,-1.99,-1.42,1.21,0.949,-0.0903,1.57,-0.574,1.94
CAAACTAGGTCACGAAAGGTCAGAGTCGAATGAC,6.76,7.61,5.28,6.37,1.23,5.96,10.3,7.74,6.9,8.34,8.85,9.13,3.21,1.91,7.35,6.33,1.71,6.97,5.45,5.39
AGTCAAAGTTCACTAGGTAAAGTAAGATTCAGCT,5.11,4.89,2.94,2.95,0.968,4.53,7.12,6.14,3.45,5.45,1.8,4.56,0.983,1.74,2.43,3.9,2.63,3.07,1.41,4.74
TGAATGAGGTTACAGATCAGGGAACGTGGCGTCG,1.82,1.45,-0.368,0.694,0.104,2.94,2.65,3.06,1.45,2.65,2.62,3.25,0.697,0.0776,0.777,0.892,-0.64,1.67,0.0673,1.9
TAGCCTAAGTCATTGGGCCAGTATAGTACGCATC,-0.205,-0.421,-0.659,-0.39,-0.339,-0.181,0.256,-0.24,-0.281,-0.391,-0.775,-0.00957,-0.0162,-1.02,-0.452,-0.441,-0.814,-0.394,-0.564,0.068
